# Reference: PubChem BioAssay
# Active and inactive are the calls of the source.
# Tests used:
# [1] = E. coli DRC41 culture turbidity changes, primary screen, E. coli filamentation inducer project, strain DRC41, OD650, 48 h (AID 1152);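 further: E. coli MC1000 strain DRC41 lacking acrAB efflux pump and sulA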; settings: E. coli DRC41 (acrAB sulA), higher = more signal, called active from +8 up or from −8 down
# [2] = small-molecule binders of probe aLefty1, primary screen, biochemical, small-molecule microarray, 635/667 nm fluorescence (AID 1153); settings: higher = more signal;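 further: score merges spot fluorescence with signal-to-noise ratio from the scanned slide images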
# [3] = PSAC antagonists in infected red cells, primary screen, cell-based, P. falciparum Indochina, OD700, 1 h (AID 1154); settings: P. falciparum Indochina infected RBC osmotic lysis, higher = more signal, called active from +8 up or from −8 down
# [4] = PSAC antagonists in infected red cells, primary screen, cell-based, P. falciparum Indochina, OD700, 2 h (AID 1155);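 further: lysis reports solute entry through the parasite surface anion channel PSAC; channel blockers reduce lysis of infected cells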; settings: P. falciparum Indochina infected erythrocytes, osmotic lysis OD700; higher = more signal, called active from +8 up or from −8 down
# [5] = osmotic lysis modulators in infected erythrocytes, primary screen, PSAC antagonist project, cell-based, P. falciparum Indochina, OD700, 3 h (AID 1156); settings: higher = more signal, called active from +8 up or from −8 down
# [6] = PSAC antagonists in infected red cells, primary screen, cell-based, P. falciparum Indochina, OD700, 18 h (AID 1157); settings: P. falciparum Indochina infected erythrocytes, osmotic lysis OD700, 18 h; higher = more signal, called active from +8 up or from −8 down
# [7] = modulators of S6 phosphorylation in cells, primary screen, cell-based, A549, cytoblot, luminescence, serum-stimulated (AID 1158); settings: A549 phospho-S6 cytoblot, 5 h, higher = more signal;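 further: serum-stimulated A549 lung adenocarcinoma cells; signal is phosphorylated S6 detected by cytoblot immunostaining with HRP secondary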
# [8] = target: NADPH oxidase 2 (Homo sapiens) (UniProt P04839); assay: NOX2-dependent H2O2 signal modulators, primary screen, NOX inhibitor project, cell-based, HEK293-NOX2, PMA-stimulated, Amplex Red fluorescence (AID 1159); settings: 45 min, higher = more signal, called active from +8 up or from −8 down; further: test concentration not given here
# [9] = target: NADPH oxidase 4 (Homo sapiens) (UniProt Q9NPH5); assay: NOX4-dependent H2O2 signal modulators, primary screen, NOX inhibitor project, cell-based, HEK293-NOX4, tetracycline-induced, Amplex Red fluorescence (AID 1160); settings: 45 min, higher = more signal, called active from +8 up or from −8 down
# [10] = target: NADPH oxidase 5 (Homo sapiens) (UniProt Q96PH1); assay: NOX5-dependent H2O2 signal modulators, primary screen, NOX inhibitor project, cell-based, HEK293-NOX5, Amplex Red fluorescence (AID 1161); settings: HEK293-NOX5, ionomycin, 45 min, higher = more signal
# NADPH oxidase 5 (Homo sapiens), sequence (Q96PH1 whole entry, looked up): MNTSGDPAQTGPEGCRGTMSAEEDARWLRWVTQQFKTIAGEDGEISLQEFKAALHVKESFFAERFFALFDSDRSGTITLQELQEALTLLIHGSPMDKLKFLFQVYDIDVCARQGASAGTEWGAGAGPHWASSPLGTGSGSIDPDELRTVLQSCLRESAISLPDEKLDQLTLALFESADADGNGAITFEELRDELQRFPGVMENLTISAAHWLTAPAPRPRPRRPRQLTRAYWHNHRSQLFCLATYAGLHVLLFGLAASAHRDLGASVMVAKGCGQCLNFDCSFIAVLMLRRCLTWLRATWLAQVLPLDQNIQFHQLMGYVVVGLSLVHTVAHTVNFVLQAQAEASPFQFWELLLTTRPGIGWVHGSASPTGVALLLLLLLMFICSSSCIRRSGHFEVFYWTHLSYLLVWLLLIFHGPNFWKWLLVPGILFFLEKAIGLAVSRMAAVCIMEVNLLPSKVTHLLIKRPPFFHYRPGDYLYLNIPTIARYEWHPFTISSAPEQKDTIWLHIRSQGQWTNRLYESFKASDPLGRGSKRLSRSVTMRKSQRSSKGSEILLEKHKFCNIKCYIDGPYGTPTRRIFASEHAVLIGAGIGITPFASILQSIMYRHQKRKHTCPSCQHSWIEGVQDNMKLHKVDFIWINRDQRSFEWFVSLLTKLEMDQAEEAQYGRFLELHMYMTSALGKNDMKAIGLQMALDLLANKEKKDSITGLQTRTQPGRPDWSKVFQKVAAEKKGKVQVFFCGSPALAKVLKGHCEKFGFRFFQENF
# NADPH oxidase 4 (Homo sapiens), sequence (Q9NPH5 whole entry, looked up): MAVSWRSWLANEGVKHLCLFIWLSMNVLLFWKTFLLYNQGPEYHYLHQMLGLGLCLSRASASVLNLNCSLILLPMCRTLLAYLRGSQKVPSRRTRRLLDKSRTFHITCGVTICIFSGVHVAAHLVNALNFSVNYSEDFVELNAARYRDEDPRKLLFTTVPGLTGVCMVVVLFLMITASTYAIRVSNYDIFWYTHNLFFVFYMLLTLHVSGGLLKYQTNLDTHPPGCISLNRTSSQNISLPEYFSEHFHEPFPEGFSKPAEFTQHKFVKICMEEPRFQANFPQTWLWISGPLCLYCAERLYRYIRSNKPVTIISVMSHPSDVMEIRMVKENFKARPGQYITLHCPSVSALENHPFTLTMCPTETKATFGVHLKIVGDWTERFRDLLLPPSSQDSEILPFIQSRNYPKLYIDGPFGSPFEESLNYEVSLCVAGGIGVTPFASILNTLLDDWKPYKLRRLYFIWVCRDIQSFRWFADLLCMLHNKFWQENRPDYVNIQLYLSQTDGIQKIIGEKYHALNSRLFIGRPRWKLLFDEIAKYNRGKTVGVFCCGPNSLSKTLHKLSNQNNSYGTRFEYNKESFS
# NADPH oxidase 2 (Homo sapiens), sequence (P04839 whole entry, looked up): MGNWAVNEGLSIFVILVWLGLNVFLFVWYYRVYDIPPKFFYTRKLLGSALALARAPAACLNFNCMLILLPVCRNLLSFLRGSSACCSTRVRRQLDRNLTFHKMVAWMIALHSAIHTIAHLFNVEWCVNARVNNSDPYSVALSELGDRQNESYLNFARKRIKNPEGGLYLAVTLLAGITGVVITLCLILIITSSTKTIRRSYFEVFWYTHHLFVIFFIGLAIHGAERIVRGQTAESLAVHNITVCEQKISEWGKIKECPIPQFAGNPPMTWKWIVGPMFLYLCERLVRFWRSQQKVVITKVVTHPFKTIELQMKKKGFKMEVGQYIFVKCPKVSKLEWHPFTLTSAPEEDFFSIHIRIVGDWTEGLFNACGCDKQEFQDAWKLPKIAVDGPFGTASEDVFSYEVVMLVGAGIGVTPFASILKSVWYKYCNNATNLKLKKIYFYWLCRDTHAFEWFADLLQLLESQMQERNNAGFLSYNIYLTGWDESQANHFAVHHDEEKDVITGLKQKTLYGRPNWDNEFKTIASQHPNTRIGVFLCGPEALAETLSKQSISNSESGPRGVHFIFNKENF
SMILES,z-score [1],composite z-score [2],z-score [3],z-score [4],z-score [5],z-score [6],z-score [7],z-score [8],z-score [9],z-score [10]
NCCCCCNC(=O)[C@H]1C[C@H]2C(=O)N[C@@H](Cc3ccccc3)C(=O)N2[C@H]1c1ccc(O)cc1,0.097 (inactive),1.01,3.38 (inactive),0.288 (inactive),1.54 (inactive),0.204 (inactive),0.0042,0.354 (inactive),-0.384 (inactive),-0.912
C=CCN1C(=O)[C@@]2(O[C@@H](CCO)[C@H]([Si](C)(C)c3ccc(OC)cc3)[C@H]2C)c2cc(N3CCOC3=O)ccc21,0.232 (inactive),-0.152,24.6 (active),12.6 (active),0.28 (inactive),2.21 (inactive),0.309,-2.41 (inactive),1.35 (inactive),-1.52
CC(=O)n1cc(C(O)C2C=CC3C(=O)N(c4ccccc4)C(=O)C3N2Nc2ccc(C(C)C)cc2)c2ccccc21 (stereo not given),-1.44 (inactive),0.698,2.38 (inactive),0.959 (inactive),-0.43 (inactive),1.46 (inactive),-1.04,-1.19 (inactive),-2.92 (inactive),-3.44
Cc1nc2cc(Br)ccc2c(=O)n1Cc1cccc(O)c1,0.685 (inactive),-0.216,0.73 (inactive),0.368 (inactive),0.136 (inactive),0.377 (inactive),-0.257,-0.763 (inactive),-0.191 (inactive),-0.302
C=CC[C@H](OC(=O)Nc1ccc(SC)cc1)c1ccc(OCCO)cc1,-0.393 (inactive),-0.0987,31 (active),17.3 (active),3.54 (inactive),1.58 (inactive),-0.161,-1.96 (inactive),-0.438 (inactive),-1.34
COCCCNC(=O)[C@@]1(c2ccc([N+](=O)[O-])cc2)CC(=O)N(C(C)C)[C@@H]1c1ccc(CO)cc1,0.569 (inactive),0.125,0.481 (inactive),-0.135 (inactive),-0.288 (inactive),-0.0629 (inactive),0.361,-0.635 (inactive),0.726 (inactive),-0.0684
C=C(COC)C(=O)CC[C@H](OC(=O)c1cccnc1)c1ccc(CO)o1,-0.471 (inactive),-0.147,0.904 (inactive),0.0112 (inactive),-0.376 (inactive),0.063 (inactive),-0.262,0.337 (inactive),-0.159 (inactive),0.221
Cc1ccccc1C(O)C1C=CC2C(=O)N(c3ccccc3)C(=O)C2N1Nc1ccc([N+](=O)[O-])cc1 (stereo not given),-0.467 (inactive),0.186,26.5 (active),11.2 (active),2.6 (inactive),1.52 (inactive),-0.483,-1.29 (inactive),-3.58 (inactive),-1.83
C=C(CCCC)/C(=C/C[C@H](OC(C)=O)c1ccc(OCCO)cc1)c1cc(C(=O)OC)ccc1OC,0.564 (inactive),-0.0378,24.5 (active),7.58 (inactive),2.3 (inactive),1.48 (inactive),0.376,-0.338 (inactive),-0.759 (inactive),-1.56
CCCCCCCCCCC(O)C1C=CC2C(=O)N(C)C(=O)C2N1Nc1cc(OC)c(OC)c(OC)c1 (stereo not given),-1.99 (inactive),0.166,13.6 (active),3.42 (inactive),0.214 (inactive),2.15 (inactive),-0.635,-2.1 (inactive),-4.98 (inactive),-0.944
CCOC(=O)C[C@H]1[C@H](OC(=O)c2ccccc2-c2ccccc2)[C@@H](NC(=O)c2ccc3ccccc3n2)c2cc(OCCCO)ccc2N1C(=O)c1ccccc1,-1.04 (inactive),0.0355,1.35 (inactive),0.496 (inactive),0.667 (inactive),0.305 (inactive),-0.35,0.838 (inactive),1.23 (inactive),2.31
COCCOC(=O)N1C(=O)[C@@]2(c3cc(C#CCNC(N)=O)ccc31)[C@H](c1ccc(O)cc1)N1[C@H](c3ccccc3)[C@H](c3ccccc3)OC(=O)[C@H]1[C@@H]2C(N)=O,0.847 (inactive),-0.67,0.646 (inactive),0.783 (inactive),-0.158 (inactive),0.386 (inactive),0.285,0.37 (inactive),0.163 (inactive),0.361
CCCCCN1CC=CC23O[C@@H]4/C=C\CCC(C)OC(=O)C4[C@H]2C(=O)N(CCCCCCO)[C@@H]3C1=O (stereo not given in full),1.6 (inactive),0.0378,1.25 (inactive),0.971 (inactive),0.26 (inactive),0.967 (inactive),2.19,1.25 (inactive),0.0532 (inactive),1.74
CC(=O)NCCCC[C@@H]1NC(=O)[C@H]2C[C@@H](C(=O)NCCCCCNC(=O)CS)[C@@H](c3cccc(OCCO)c3)N2C1=O,-0.486 (inactive),-0.0573,1.85 (inactive),0.461 (inactive),-0.369 (inactive),0.227 (inactive),0.0439,1.87 (inactive),0.825 (inactive),0.697
[N-]=[N+]=Nc1ccccc1[C@@H]1OC(c2ccc(OCCCO)cc2)=N[C@]1(Cc1ccccc1)C(=O)NCc1ccccc1,-0.165 (inactive),0.703,31.6 (active),29.2 (active),3.08 (inactive),7.04 (inactive),-0.403,-2.11 (inactive),1.15 (inactive),0.377
NC(=O)[C@H]1[C@@H]2C(=O)O[C@@H](c3ccccc3)[C@@H](c3ccccc3)N2[C@@H](c2ccc(O)cc2)[C@]12C(=O)Nc1ccccc12,-0.261 (inactive),-0.18,3.33 (inactive),1.23 (inactive),0.217 (inactive),0.515 (inactive),-0.471,-0.741 (inactive),-0.988 (inactive),0.572
[N-]=[N+]=Nc1ccccc1C[C@]1(C(=O)O)N=C(c2ccc(OCCCO)cc2)O[C@H]1c1ccccc1N=[N+]=[N-],0.476 (inactive),0.612,30.8 (active),27.6 (active),2.88 (inactive),4.45 (inactive),-0.0428,-2.72 (inactive),0.551 (inactive),-2.15
COc1cc2c(cc1O)C(c1ccc(CN3CCCC3)cc1)N(C)CC2 (stereo not given),0.309 (inactive),-0.446,0.0334 (inactive),-0.0719 (inactive),0.247 (inactive),0.0339 (inactive),-0.364,-1.63 (inactive),-1.46 (inactive),-1.22
COc1ccc([Si](C)(C)[C@@H]2[C@@H](CCn3cc([C@H](O)c4ccccc4)nn3)O[C@]3(C(=O)N(Cc4cccc(N5C(=O)c6cccc7cccc5c67)c4)c4ccccc43)[C@H]2C)cc1,-0.603 (inactive),0.0056,1.8 (inactive),0.662 (inactive),1.1 (inactive),0.794 (inactive),-0.256,1.08 (inactive),1.48 (inactive),2.2
C=CCNC(=O)[C@@H]1[C@H]2C(=O)O[C@H](c3ccccc3)[C@H](c3ccccc3)N2[C@H](c2ccc(O)cc2)[C@@]12C(=O)N(C(=O)OCCOC)c1ccc(C#CCCO)cc12,-0.181 (inactive),0.0911,2.22 (inactive),0.517 (inactive),0.0855 (inactive),0.121 (inactive),0.0918,0.982 (inactive),0.194 (inactive),1.06
C=C(C(=O)CC[C@@H](OC(=O)c1ccccc1-c1ccccc1C(=O)O)c1ccccc1OCCO)C(C)C,0.0884 (inactive),0.15,4.57 (inactive),0.769 (inactive),1.56 (inactive),0.232 (inactive),0.689,-0.518 (inactive),-0.798 (inactive),-1.48
CN1C(=O)[C@@H]2[C@@H](CC(COc3ccccc3)=C([C@H](O)CCc3ccccc3)[C@@H]2CO)C1=O,2.03 (inactive),-0.328,29.5 (active),21.6 (active),-0.0433 (inactive),1.43 (inactive),0.867,-0.561 (inactive),0.867 (inactive),0.199
CCOC(=O)C[C@H]1[C@H](OC(=O)c2ccccc2-c2ccccc2)[C@@H](NC(=O)c2ccccc2)c2cc(OCCCO)ccc2N1C(=O)c1ccccc1,-1.13 (inactive),-0.0547,1.61 (inactive),0.0478 (inactive),1.11 (inactive),0.256 (inactive),-0.133,0.418 (inactive),0.884 (inactive),0.838
COCCOC(=O)N1C(=O)[C@@]2(c3ccccc31)[C@H](c1ccccc1OCCO)N1[C@H](c3ccccc3)[C@H](c3ccccc3)OC(=O)[C@H]1[C@@H]2C(=O)N1CCCCCCC1,-0.553 (inactive),3.11,1.26 (inactive),0.612 (inactive),0.0224 (inactive),0.557 (inactive),-0.37,0.168 (inactive),-1.29 (inactive),0.481
COCC(=C=CC[C@@H](O)c1ccc(OCCO)cc1)CCO,1.15 (inactive),0.0391,6.19 (inactive),0.492 (inactive),1.32 (inactive),0.381 (inactive),0.357,-2.03 (inactive),-0.406 (inactive),-0.727
COc1ccc([Si](C)(C)[C@H]2[C@H](CCO)O[C@@]3(C(=O)N(Cc4ccc(N5C(=O)c6ccccc6Oc6ccccc65)cc4)c4ccccc43)[C@@H]2C)cc1,0.157 (inactive),0.0211,4.29 (inactive),2.83 (inactive),-1.44 (inactive),1.38 (inactive),0.211,-0.681 (inactive),2.36 (inactive),1.9
